Here are results for twelve compounds from PubChem BioAssay (Tox21).

Unmarked numbers belong to inactive results. Inconclusive results are not listed. Calls of active or inactive are those of the source. The call rests on the fitted dose curve; in most records, active means well fitted curve in the direction sought with a large enough effect in the repeat runs; inconclusive means weak or mixed curves; inactive means no such curve, though single readings can be large; an effect the other way counts as inactive or inconclusive.

Experiment [1] in a line: Human pregnane X receptor (PXR) small molecule agonists, qHTS cell viability counter screen (AID 1346977). Further: nearly all actives have a fitted effect of over 50% in size. Further: potency means the concentration at half of the fitted maximal effect. A digest of the protocol:
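Readout is CellTiter-Fluor fluorescence from PXR-Luc HepG2 cells. Plated cells rested 5hr, then were treated with compounds for 24hr at 37C and 5% CO2, with reagent present during the last hour.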
In general terms: In qHTS, concentration-response curves come from the screen itself.

A short description of experiment [2]: Caspase-3/7 induction in HepG2 cells by small molecules, qHTS assay (AID 1346978). Further: nearly all actives have a fitted effect of over 15% in size. Summed up:
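Wild-type HepG2 cells (2,000/well) were settled 5 h at 37 C, 5% CO2, then exposed to compounds in DMSO for 17 h. Caspase-3/7 activity was read by luminescence 30 min after adding Caspase-Glo 3/7 reagent at room temperature.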

The nature of experiment [3]: Caspase-3/7 induction in CHO-K1 cells by small molecules, qHTS cell viability counter screen (AID 1346979). Further: nearly all actives have a fitted effect of over 35% in size. Further: potency means the concentration at half of the fitted maximal effect. A digest of the protocol: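 To flag cytotoxic compounds, treated CHO-K1 wild-type cells were given CellTiter-Fluor at 16hr and read fluorescently after 1hr at 37C; the caspase-3/7 luminescence was measured in these same wells.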
Experiment [4] in a line: Caspase-3/7 induction in CHO-K1 cells by small molecules, qHTS assay (AID 1346980). Further: nearly all actives have a fitted effect of over 15% in size. A digest of the protocol: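 Wild-type cells were seeded at 1,500 per well and settled 5 hr at 37 C, 5% CO2, then exposed to DMSO-dissolved compounds for 17 hr. Caspase-Glo 3/7 reagent was added, and luminescence was read after 30min at room temperature.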
Experiment [5] in a line: Caspase-3/7 induction in HepG2 cells by small molecules, qHTS cell viability counter screen (AID 1346981). Further: series mostly up to about 92 µM; nearly all actives have a fitted effect of over 30% in size. Summed up:
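In this quantitative HTS counter screen, compounds delivered in DMSO were left on unmodified HepG2 cells for 16 hr at 37 C. Viability was then determined fluorometrically with CellTiter-Fluor, in parallel with caspase-3/7 induction in the same wells.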

Experiment [6] has as its target Nuclear receptor subfamily 1 group I member 2 (Homo sapiens) (UniProt O75469). Kind of experiment: Human pregnane X receptor (PXR) small molecule agonists, qHTS assay (AID 1346982). Further: nearly all actives have a fitted effect of over 35% in size. Further: potency means the concentration at half of the fitted maximal effect. Summed up:
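Reporter HepG2 cells expressing PXR-Luc are cultured in charcoal-stripped FBS (5%), treated with compounds for 24 hr at 37 C, and assayed by ONE-Glo luminescence after 30 min at room temperature.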

For experiment [7], the target named is Cytochrome P450 2D6 (Homo sapiens) (UniProt P10635). In words: Cytochrome P450 Family 2 Subfamily D Member 6 (CYP2D6) small molecule antagonists: luciferase reporter qHTS assay (AID 1671196). Further: nearly all actives have a fitted effect of over 50% in size. Further: potency means the concentration at half of the fitted maximal effect. Summed up: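 Test chemicals meet CYP2D6 plus proluciferin substrate (10 min, RT); NADPH regenerating solution then drives turnover for 1 h. Detection reagent halts the reaction; luminescence measured after 20 min.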

For experiment [8], the target named is Cytochrome P450 1A2 (Homo sapiens) (UniProt P05177). Kind of experiment: Cytochrome P450 Family 1 Subfamily A Member 2 (CYP1A2) small molecule antagonists: luciferase reporter qHTS assay (AID 1671199). Further: nearly all actives have a fitted effect of over 50% in size. Further: potency means the concentration at half of the fitted maximal effect. Summed up: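 Steps: enzyme-substrate mix dispensed; test compounds and furafylline control pinned in; 10 min room temperature; NADPH regeneration solution added, 1 h; reaction stopped with luciferin detection reagent; luminescence read after 20 min.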
In general terms: A reporter such as luciferase makes a cellular process visible.

Experiment [9] addresses Voltage-gated inwardly rectifying potassium channel KCNH2 (Homo sapiens) (UniProt Q12809). In words: Human Ether-a-go-go-Related Gene (hERG) channel small molecule antagonists: fluorescence cell-based qHTS assay (AID 1671200).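 Further: hERG-expressing U2OS cells given a thallium stimulus after FluxOR II dye loading; series mostly up to about 77 µM; nearly all actives have a fitted effect of over 50% in size.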 Summed up:
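Measured: Tl+ flux via fluorescence (480/540 nm) in hERG-expressing U2OS cells after 1 h dye loading at room temperature.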
Background: Block of hERG is tested as a sign of cardiac risk.

Experiment [10] deals with Cytochrome P450 3A4 (Homo sapiens) (UniProt P08684). In words: Cytochrome P450 Family 3 Subfamily A Member 4 (CYP3A4) small molecule antagonists: luciferase reporter qHTS assay (AID 1671201). Further: nearly all actives have a fitted effect of over 50% in size. Further: potency means the concentration at half of the fitted maximal effect. Summed up:
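Setup: enzyme-substrate mix, compound pin transfer, 10 min RT. Reaction: NADPH regeneration solution, 1 h RT. Readout: detection reagent stops turnover, luminescence measured after 20 min, expressed in relative luminescence units.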

The target in experiment [11] is Cytochrome P450 2C19 (Homo sapiens) (UniProt P33261). In words: Cytochrome P450 Family 2 Subfamily C Member 19 (CYP2C19) small molecule antagonists: luciferase reporter qHTS assay (AID 1671197). Further: nearly all actives have a fitted effect of over 65% in size. Further: potency means the concentration at half of the fitted maximal effect. Summed up: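 Quantitative high-throughput screen of the Tox21 library using CYP2C19 with proluciferin substrate. Reaction: NADPH regeneration, 37C, 1 h, after 10 min compound preincubation at room temperature. Readout: luminescence.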

For experiment [12], the target named is Cytochrome P450 2C9 (Homo sapiens) (UniProt P11712). In words: Cytochrome P450 Family 2 Subfamily C Member 9 (CYP2C9) small molecule antagonists: luciferase reporter qHTS assay (AID 1671198). Further: nearly all actives have a fitted effect of over 50% in size. Further: potency means the concentration at half of the fitted maximal effect. A digest of the protocol:
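CYP2C9 activity was measured with a P450-Glo proluciferin substrate. Enzyme–substrate mix was held with compound for 10 min at room temperature, then NADPH regeneration solution was added for 1 h at 37C. Luciferin product was read as luminescence.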

Cytochrome P450 2D6 (Homo sapiens), sequence (P10635 whole entry, looked up): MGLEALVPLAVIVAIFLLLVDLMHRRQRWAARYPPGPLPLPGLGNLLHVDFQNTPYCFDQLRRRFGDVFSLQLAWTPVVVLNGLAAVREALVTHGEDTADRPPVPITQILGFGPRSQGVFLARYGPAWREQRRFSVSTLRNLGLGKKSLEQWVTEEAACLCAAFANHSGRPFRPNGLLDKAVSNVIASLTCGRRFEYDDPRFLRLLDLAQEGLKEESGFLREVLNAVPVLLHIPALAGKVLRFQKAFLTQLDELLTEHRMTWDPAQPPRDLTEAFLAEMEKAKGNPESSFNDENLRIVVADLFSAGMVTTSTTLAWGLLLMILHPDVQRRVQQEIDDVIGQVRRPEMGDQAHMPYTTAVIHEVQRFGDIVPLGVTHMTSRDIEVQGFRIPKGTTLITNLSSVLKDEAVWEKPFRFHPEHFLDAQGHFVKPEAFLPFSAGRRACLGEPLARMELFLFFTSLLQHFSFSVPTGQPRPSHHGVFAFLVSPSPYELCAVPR
Voltage-gated inwardly rectifying potassium channel KCNH2 (Homo sapiens), sequence (Q12809 whole entry, looked up): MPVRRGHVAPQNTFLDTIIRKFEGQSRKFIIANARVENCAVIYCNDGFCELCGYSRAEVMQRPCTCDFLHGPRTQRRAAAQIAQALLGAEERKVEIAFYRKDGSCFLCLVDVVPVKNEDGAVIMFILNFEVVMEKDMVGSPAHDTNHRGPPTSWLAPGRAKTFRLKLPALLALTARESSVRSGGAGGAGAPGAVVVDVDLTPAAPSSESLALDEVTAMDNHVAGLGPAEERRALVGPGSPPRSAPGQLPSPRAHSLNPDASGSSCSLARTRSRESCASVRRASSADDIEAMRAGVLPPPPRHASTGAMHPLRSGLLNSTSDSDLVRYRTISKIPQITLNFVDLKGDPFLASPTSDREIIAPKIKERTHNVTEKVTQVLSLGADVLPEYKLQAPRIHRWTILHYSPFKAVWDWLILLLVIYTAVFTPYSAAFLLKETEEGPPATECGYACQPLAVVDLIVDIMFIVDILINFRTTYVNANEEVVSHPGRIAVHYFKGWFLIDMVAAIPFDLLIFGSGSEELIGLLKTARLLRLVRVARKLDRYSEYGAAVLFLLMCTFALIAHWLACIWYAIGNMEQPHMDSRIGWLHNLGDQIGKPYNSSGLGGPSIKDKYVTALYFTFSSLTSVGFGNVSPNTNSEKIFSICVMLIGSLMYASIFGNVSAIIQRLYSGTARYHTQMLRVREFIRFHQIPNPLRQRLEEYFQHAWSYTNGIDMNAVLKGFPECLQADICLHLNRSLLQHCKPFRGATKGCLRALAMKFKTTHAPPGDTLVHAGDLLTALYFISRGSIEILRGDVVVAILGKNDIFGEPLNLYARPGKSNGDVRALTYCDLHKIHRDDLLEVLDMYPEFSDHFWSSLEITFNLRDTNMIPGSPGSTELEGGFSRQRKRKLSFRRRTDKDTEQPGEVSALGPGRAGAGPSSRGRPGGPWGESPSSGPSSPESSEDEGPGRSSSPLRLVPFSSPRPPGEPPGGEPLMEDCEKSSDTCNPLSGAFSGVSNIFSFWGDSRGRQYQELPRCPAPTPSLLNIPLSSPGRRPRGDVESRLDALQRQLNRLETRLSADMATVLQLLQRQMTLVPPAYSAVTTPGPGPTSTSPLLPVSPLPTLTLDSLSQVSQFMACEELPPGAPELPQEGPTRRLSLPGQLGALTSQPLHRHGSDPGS
Cytochrome P450 2C19 (Homo sapiens), sequence (P33261 whole entry, looked up): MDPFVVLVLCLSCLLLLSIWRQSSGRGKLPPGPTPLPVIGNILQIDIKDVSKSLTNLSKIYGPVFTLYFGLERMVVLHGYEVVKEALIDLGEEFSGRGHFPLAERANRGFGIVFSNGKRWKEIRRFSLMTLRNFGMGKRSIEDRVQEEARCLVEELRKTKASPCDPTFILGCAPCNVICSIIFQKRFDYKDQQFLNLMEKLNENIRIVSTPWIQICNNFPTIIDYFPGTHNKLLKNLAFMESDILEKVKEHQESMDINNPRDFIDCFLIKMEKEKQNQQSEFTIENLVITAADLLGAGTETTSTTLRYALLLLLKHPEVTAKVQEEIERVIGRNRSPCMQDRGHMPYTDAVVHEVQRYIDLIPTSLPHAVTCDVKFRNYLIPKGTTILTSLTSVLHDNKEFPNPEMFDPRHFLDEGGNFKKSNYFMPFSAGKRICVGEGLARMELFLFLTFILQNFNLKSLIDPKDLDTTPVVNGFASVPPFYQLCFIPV
Nuclear receptor subfamily 1 group I member 2 (Homo sapiens), sequence (O75469 whole entry, looked up): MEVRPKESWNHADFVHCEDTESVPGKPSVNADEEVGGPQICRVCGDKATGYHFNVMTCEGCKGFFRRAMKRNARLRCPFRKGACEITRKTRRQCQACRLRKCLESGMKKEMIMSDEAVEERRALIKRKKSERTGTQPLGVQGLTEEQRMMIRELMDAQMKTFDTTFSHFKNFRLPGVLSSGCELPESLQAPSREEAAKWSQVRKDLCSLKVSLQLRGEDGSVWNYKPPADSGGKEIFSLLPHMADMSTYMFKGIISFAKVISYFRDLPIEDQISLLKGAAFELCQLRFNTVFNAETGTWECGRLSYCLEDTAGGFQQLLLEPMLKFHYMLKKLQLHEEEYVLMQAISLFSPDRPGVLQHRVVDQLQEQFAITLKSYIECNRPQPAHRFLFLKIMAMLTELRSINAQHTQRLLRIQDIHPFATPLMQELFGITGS
Cytochrome P450 2C9 (Homo sapiens), sequence (P11712 whole entry, looked up): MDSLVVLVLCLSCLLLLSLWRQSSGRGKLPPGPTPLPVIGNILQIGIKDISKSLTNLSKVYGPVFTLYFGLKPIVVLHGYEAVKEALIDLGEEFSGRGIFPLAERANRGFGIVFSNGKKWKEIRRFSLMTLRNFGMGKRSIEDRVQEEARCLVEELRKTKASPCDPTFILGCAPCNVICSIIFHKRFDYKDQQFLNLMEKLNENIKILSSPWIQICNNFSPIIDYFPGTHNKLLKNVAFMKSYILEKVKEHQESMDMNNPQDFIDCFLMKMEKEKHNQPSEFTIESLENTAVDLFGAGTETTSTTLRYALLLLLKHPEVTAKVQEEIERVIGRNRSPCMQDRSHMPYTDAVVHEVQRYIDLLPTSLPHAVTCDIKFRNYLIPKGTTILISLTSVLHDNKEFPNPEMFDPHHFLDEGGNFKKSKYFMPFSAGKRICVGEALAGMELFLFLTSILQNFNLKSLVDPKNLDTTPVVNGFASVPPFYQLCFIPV
Cytochrome P450 3A4 (Homo sapiens), sequence (P08684 whole entry, looked up): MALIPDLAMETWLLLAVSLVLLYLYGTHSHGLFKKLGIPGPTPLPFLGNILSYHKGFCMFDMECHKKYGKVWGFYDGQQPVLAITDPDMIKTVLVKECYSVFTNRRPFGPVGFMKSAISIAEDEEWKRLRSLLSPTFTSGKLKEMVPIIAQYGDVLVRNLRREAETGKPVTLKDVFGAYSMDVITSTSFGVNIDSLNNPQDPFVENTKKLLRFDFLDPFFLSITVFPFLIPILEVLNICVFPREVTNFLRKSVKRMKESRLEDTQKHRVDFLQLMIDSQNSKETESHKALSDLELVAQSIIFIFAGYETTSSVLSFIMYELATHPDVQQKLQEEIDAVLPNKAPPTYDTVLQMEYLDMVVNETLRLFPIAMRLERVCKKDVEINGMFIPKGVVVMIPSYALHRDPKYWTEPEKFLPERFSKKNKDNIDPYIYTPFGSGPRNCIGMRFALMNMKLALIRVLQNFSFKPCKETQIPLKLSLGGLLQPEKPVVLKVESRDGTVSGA
Cytochrome P450 1A2 (Homo sapiens), sequence (P05177 whole entry, looked up): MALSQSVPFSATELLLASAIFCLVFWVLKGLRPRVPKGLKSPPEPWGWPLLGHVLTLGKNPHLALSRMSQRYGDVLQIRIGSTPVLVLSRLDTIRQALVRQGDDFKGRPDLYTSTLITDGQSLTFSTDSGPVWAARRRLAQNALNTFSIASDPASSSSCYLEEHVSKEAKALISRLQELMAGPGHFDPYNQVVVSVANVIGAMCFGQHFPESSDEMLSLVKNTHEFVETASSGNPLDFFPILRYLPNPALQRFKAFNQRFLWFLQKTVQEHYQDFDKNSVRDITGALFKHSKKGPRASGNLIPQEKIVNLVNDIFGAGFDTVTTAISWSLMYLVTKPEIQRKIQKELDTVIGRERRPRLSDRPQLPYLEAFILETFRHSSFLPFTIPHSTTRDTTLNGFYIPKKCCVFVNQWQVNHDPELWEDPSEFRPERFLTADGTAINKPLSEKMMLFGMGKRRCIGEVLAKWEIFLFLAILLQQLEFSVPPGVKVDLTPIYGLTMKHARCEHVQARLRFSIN

Turning to `CC1=CC(C)C(C=O)C(C)C1` (centres undefined), the Potency result in experiment [1], in [3], in experiment [6], in experiment [7], in experiment [8] and in experiment [9] was “inactive” throughout. In experiment [10], the Potency entry was “inactive”. The compound was classed as inactive in [2], in [4] and in experiment [5].

Take `N#CC1(O)CCCCC1`: the Potency was 17.4 µM (active) in experiment [1], 27.5 µM (active) in experiment [3], 17.4 µM (active) in experiment [6] and 40.2 µM (active) in experiment [11]. The outcome in experiment [2] and in [4] was inactive. The Potency result in [9] and in experiment [10] was “inactive” in each case.

On to `NCCN1CCNC1=O`, for which the Potency entry in experiment [1], in experiment [3], in experiment [7], in experiment [12], in experiment [8] and in experiment [9] was “inactive” in each case. The Potency entry in experiment [10] was “inactive”. The compound was called inactive in experiment [2], in [4] and in experiment [5].

With `O=S(=O)(O)c1ccccc1O`, the Potency entry in experiment [1], in experiment [3], in [6], in [12] and in [8] was “inactive” in each case. For the same compound, the compound was called inactive in experiment [2], in experiment [4] and in experiment [5]. For the same compound, in experiment [7], the Potency is 25.2 µM (active).

With `CCOC(=O)Nc1ccc2c(c1)N(C(=O)CCN1CCOCC1)c1ccccc1S2`, the Potency result in experiment [1], in experiment [3], in [8] and in [9] was “inactive” each time. In addition, the compound was classed as inactive in experiment [2], in experiment [4] and in experiment [5]. In addition, the Potency in [6] was 7.5 µM (active); in experiment [11], 7.76 µM (active); in [12] it was 15.5 µM (active).

As to `C#CC(O)CCCCC` (centres undefined), the Potency result in experiment [1], in [6], in [7], in experiment [12], in [9] and in experiment [10] was “inactive” each time. Further, the compound was classed as inactive in experiment [2], in experiment [4] and in [5].

Take `C1=C\CC/C=C\CC/C=C\CC/1`: the Potency result in [1], in experiment [3], in experiment [6], in [7], in [11] and in experiment [9] was “inactive” in each case. In addition, the Potency entry in experiment [10] was “inactive”. For the same compound, the compound was classed as inactive in experiment [2], in experiment [4] and in experiment [5].

For the compound `CSc1ccc(C=O)cc1`, the Potency result in experiment [1], in [3], in experiment [7], in [11], in [12] and in experiment [10] was “inactive” each time. Also, the result in [2], in experiment [4] and in experiment [5] was inactive.

As to `COC(C(=O)O)c1ccccc1` (centres undefined), the Potency result in [1], in [3], in experiment [6], in [11], in experiment [12] and in experiment [8] was “inactive” each time. Moreover, the Potency entry in [9] and in [10] was “inactive” in each case. Further, the outcome in experiment [2], in [4] and in [5] was inactive.

In the case of `Cc1ccccc1C(=O)O`, the Potency entry in experiment [1], in [7], in experiment [12], in [8], in experiment [9] and in [10] was “inactive” in each case. The result in experiment [2], in [4] and in [5] was inactive. Besides, the Potency in experiment [6] was 30.1 µM (active).

As for `CSc1nc(NC2CC2)nc(NC(C)(C)C)n1`, the Potency result in [1] and in experiment [3] was “inactive” each time. The result in [2] and in experiment [4] was inactive. Further, the Potency in experiment [6] was 21.7 µM (active); in experiment [11], 20 µM (active); in experiment [12], 35.6 µM (active); in experiment [8], 2.52 µM (active); in [10], 39.9 µM (active).

Turning to `Cn1cnc2c(=O)[nH]c(N)nc21`, the Potency result in experiment [1], in experiment [3], in experiment [6], in experiment [7], in experiment [12] and in [9] was “inactive” each time. The outcome in experiment [2] and in experiment [5] was inactive. In addition, the Potency in [8] was 28.3 µM (active).
